Source: PubChem
nsP2pro primary = inhibitors of chikungunya virus nsP2 protease; Q8JUX6; FRET peptide cleavage, nsP2pro, fluorescence 1 h; Potency, µM (highest dose often 24.9 µM), inactives show at the top dose activity change, negative = inhibition, actives largely listed as inhibitors; hit rate 1.1% among 31,000; note: nearly all actives have a fitted effect of over 60% in size
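Recombinant nsP2pro (150 nM) was preincubated with compound 15 min at room temperature in 10 mM Tris-HCl pH 8.0, 0.01% Tween 20. Peptide 2 FRET substrate (2.5 uM) was then added and fluorescence read after 1 h. Seven-point series, up to 25 uM.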
CHIKV nsP2 cell = inhibits CHIKV nsP2 protease in cells; hit rate 10% among 450; cell-based CHIKV nsP2 protease reporter assay; shares compounds with nsP2pro primary; AID 1964100; Potency, µM (top dose mostly 51.1 µM), for inactives: at the top dose activity change, negative = inhibition, hits mostly inhibitors; note: nearly all actives have a fitted effect of over 70% in size
Target sequence (Q8JUX6 220-798 limits assumed): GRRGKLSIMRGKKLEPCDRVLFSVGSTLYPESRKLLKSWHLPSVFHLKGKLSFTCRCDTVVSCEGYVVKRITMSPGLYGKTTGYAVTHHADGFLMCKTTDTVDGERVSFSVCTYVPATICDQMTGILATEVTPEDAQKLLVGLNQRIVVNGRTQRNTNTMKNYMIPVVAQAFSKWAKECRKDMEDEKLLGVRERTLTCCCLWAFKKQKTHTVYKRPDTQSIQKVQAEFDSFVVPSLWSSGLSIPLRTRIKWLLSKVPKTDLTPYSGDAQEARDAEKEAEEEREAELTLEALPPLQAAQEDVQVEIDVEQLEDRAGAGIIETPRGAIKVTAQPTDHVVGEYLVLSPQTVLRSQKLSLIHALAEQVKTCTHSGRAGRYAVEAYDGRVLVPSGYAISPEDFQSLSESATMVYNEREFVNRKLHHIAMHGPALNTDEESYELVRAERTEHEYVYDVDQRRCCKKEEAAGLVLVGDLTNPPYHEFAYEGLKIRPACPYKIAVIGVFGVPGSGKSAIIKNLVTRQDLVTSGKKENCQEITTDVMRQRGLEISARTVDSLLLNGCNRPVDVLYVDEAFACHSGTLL
CHIKV NSP2 FL = selectivity test for CHIKV nsP2 protease inhibitors: full-length NSP2; shares compounds with nsP2pro primary; hit rate 39% among 410; Full-length CHIKV NSP2 protease enzymatic counterscreen; Potency, µM (series often up to 50.7 µM), without a hit: top-dose activity change, negative = inhibition, hits mostly inhibitors; note: nearly all actives have a fitted effect of over 65% in size
Furin counterscr = selectivity counter-screen for CHIKV nsP2 protease inhibitors: human furin; shares compounds with nsP2pro primary; Recombinant human furin enzymatic counterscreen, fluorogenic substrate; Potency, µM (highest dose often 50.6 µM), without a hit: at the highest dose activity change, negative = inhibition, usual class: inhibitors; hit rate 6% among 410; AID 1964102
NS23 peptide cs = blocks CHIKV nsP2 protease cleavage of endogenous NS2/3 peptide; Potency, µM (top dose mostly 51 µM), without a hit: at the top dose activity change, negative = inhibition, usual class: inhibitors; hit rate 34% among 410; Purified CHIKV nsP2 protease, endogenous NS2/3 peptide cleavage; shares compounds with nsP2pro primary; note: nearly all actives have a fitted effect of over 55% in size
Papain counter = papain protease inhibition, counterscreen for nsP2pro inhibitors; shares compounds with nsP2pro primary; purified papain protease activity, enzymatic inhibition; Potency, µM (top dose mostly 51 µM), for the others: at the highest dose activity change, negative = inhibition, hits mostly inhibitors; hit rate 5% among 410
nsP2pro conf qHTS = CHIKV nsP2 protease inhibition, confirmatory qHTS. Potency, µM (series often up to 25.5 µM), inactives show at the highest dose activity change, negative = inhibition, hits mostly inhibitors. hit rate 43% among 410. shares compounds with nsP2pro primary. CHIKV nsP2 protease enzymatic activity, qHTS; note: nearly all actives have a fitted effect of over 75% in size
HCV NS3 4A cs = HCV NS3/4A protease inhibition, counterscreen; shares compounds with nsP2pro primary; HCV NS3/4A protease biochemical counterscreen; Potency, µM (series often up to 50.9 µM), hits mostly inhibitors; hit rate 20% among 410; AID 1964106; note: nearly all actives have a fitted effect of over 55% in size
Active calls of the source: *; i = inactive; u = inconclusive; ! = not confirmed by another sample; [ ] = remark or other dose. Shown is part of a subset that was picked to be rich in hits. Calls come from the whole dose curve. % is set by controls: 0 for no effect and ±100 for the full control effect; potency is the fitted concentration of half-maximal effect.

SMILES | nsP2pro primary | others
COc1ccccc1NC(=O)N1CC(C(=O)NCC2CC2)CC(c2ccccc2)C1 (stereo unspecified) | -2%
CN1CCN(c2cnc3c(O)ccc(C(=O)O)c3c2)CC1 | i
S=C(NC1CCCCC1)N[C@H]1CO[C@H]2[C@@H]1OC[C@@H]2n1nnnc1-c1ccc2c(c1)OCO2 | 1%
CC=CC1=C(C(=O)O)N2C(=O)[C@@H](NC(=O)[C@H](N)c3ccc(O)cc3)[C@H]2SC1 | -8%[10 µM]
Cc1ccc(Cl)cc1NC(=O)c1cnc(N2CCCCC2)c2ccccc12 | -14%
COCCCOc1ccnc(CS(=O)c2nc3ccccc3[nH]2)c1C (stereo unspecified) | -19%
COc1cccc(C(=O)N2CCC(N3C(=O)c4c(c(C)nn4-c4ccccc4)C3C3CC3)C2)c1 (stereo unspecified) | i
CCOC(=O)c1ccc(NC2SC(=O)N(Cc3cccc(C(=O)O)c3)C2=O)cc1 (stereo unspecified) | 7.9µM* | CHIKV nsP2 cell=-6%
OC[C@H]1O[C@@H](Oc2c(O)cc(O)cc2/C=C/c2ccc(O)cc2)[C@H](O)[C@@H](O)[C@@H]1O | 12%
COc1ccc(CC(=O)N2C[C@@H]3C[C@H](C2)c2c(-c4ccc(NC(C)=O)cc4)ccc(=O)n2C3)cc1 | -5%
Nc1ccccc1OC1=NS(=O)(=O)c2ccccc21 | 10µM* | CHIKV nsP2 cell=7%;CHIKV NSP2 FL=u;Furin counterscr=-5%;NS23 peptide cs=-11%;Papain counter=-5%;nsP2pro conf qHTS=-6%;HCV NS3 4A cs=i
CSc1nc2c(c(=O)[nH]1)C(c1cccc(F)c1F)CC(=O)N2 (stereo unspecified) | -27%
Cc1ccc(/C=C2\CNC/C(=C\c3ccc(C)cc3)C2=O)cc1 | -1%
COC(=O)C1CC2=CC(=O)CCC2(C)C23OC2CC2(C)C(CC[C@]24CCC(=O)O4)C13 (stereo partly specified) | -9%
Cc1cc(C)nc(NC(=S)N2CCN(c3cc(Br)cc(C(F)(F)F)c3)CC2)c1 | -6%
C=C1/C(=C/C=C2\CCC[C@]3(C)[C@@H]([C@H](C)CCCC(O)(C(F)(F)F)C(F)(F)F)CC[C@@H]23)C[C@@H](O)C[C@@H]1O | 7%
CC(C)CNC(=O)c1ccc2nnc(C(C)(C)C)n2c1 | -12%[39.2 µM]
O=C(O)C1=C(CSc2nnnn2CS(=O)(=O)O)CS[C@@H]2[C@@H](NC(=O)[C@H](O)c3ccccc3)C(=O)N12 | -23%
COc1ccccc1NC(=O)C1=C(C)Nc2nc(-c3ccco3)nn2C1c1ccccc1F (stereo unspecified) | u | CHIKV nsP2 cell=19%
CCC(C)/C=C(C)/C=C/C1=CC2=C(Cl)C(=O)C(C)(OC(C)=O)C(=O)C2=CN1C(CCC(=O)O)C(=O)O (stereo unspecified) | -1%[10 µM]
Cc1cnc(CC2CCCN(Cc3ccc(F)cc3F)C2)n1Cc1ccccc1 (stereo unspecified) | i
COc1ccc(CC(=O)Nc2sc3c(c2C(=O)Nc2ccccc2)CCCCC3)cc1 | -11%
C[C@H](NCCc1ccc(O)cc1)[C@H](O)c1ccc(O)cc1 | -1%
C[C@H](Oc1cc(-n2cnc3ccc(CN4CCN(C)CC4)cc32)sc1C(N)=O)c1ccccc1C(F)(F)F | 80%
Cc1cccc(C(=O)Nc2ccc(N3CCC(CCN4CCOCC4)CC3)c(C(=O)O)c2)c1 | 4.5µM*! | CHIKV nsP2 cell=9%;CHIKV NSP2 FL=-10%;Furin counterscr=3%;NS23 peptide cs=-3%;Papain counter=-3%;nsP2pro conf qHTS=22%;HCV NS3 4A cs=u
SMILES | nsP2pro primary | others
CO[C@H]1/C=C\O[C@@]2(C)Oc3c(C)c(O)c4c(O)c(c(/C=N/N5CCN(C6CCCC6)CC5)c(O)c4c3C2=O)NC(=O)/C(C)=C\C=C/[C@H](C)[C@H](O)[C@@H](C)[C@@H](O)[C@@H](C)[C@H](OC(C)=O)[C@@H]1C | 6%
CCCCCCCCCCC(=O)O[C@H]1CC[C@H]2[C@@H]3CCC4=CC(=O)CC[C@]4(C)[C@H]3CC[C@]12C | 6%
CCOc1ccc(-c2nc(-c3cccc4c3CCC4NCCO)no2)cc1OCC (stereo unspecified) | 3%
O=C1c2ccccc2NC(c2ccc(-c3ccc(C(F)(F)F)cc3)o2)N1O (stereo unspecified) | 10µM* | CHIKV nsP2 cell=21µM*;CHIKV NSP2 FL=149%;Furin counterscr=-8%;NS23 peptide cs=11%;Papain counter=-14%;nsP2pro conf qHTS=35%;HCV NS3 4A cs=i
CC(=O)NCC(=O)N1CCC(c2cc(-c3ccc(F)cc3)n[nH]2)CC1 | i
Cc1ccc(-n2ncc3c2CC(C)(C)CC3NS(=O)(=O)c2cn(C)cn2)cc1 (stereo unspecified) | -2%
O=C(c1ccc(-c2ccco2)cc1)N1CCOC(c2ccccc2)C1 (stereo unspecified) | 7.9µM* | CHIKV nsP2 cell=u;CHIKV NSP2 FL=10µM*;Furin counterscr=-3%;NS23 peptide cs=u;Papain counter=-13%;nsP2pro conf qHTS=9µM*;HCV NS3 4A cs=i
CCS(=O)(=O)N1CCN(c2ccc(Nc3ncc(C(N)=O)c(NC4CC4)n3)cc2)CC1 | -11%
COc1cc(C(=O)O)cc(OC)c1O | u | CHIKV nsP2 cell=-4%;CHIKV NSP2 FL=u;Furin counterscr=-2%;NS23 peptide cs=i;Papain counter=-6%;nsP2pro conf qHTS=2%;HCV NS3 4A cs=i
Fc1ccc(-c2nnc(CCCCSc3nnc(-c4cccc5ccccc45)o3)o2)cc1 | -2%
CS(=O)(=O)c1ccc(C(=O)OCC(=O)N2CCC(Cc3ccccc3)CC2)cc1[N+](=O)[O-] | -4%
COc1ccc(Cl)cc1C(=O)Nc1nc(-c2ccccc2)cs1 | -3%
Cc1cc(C)nc(NC(=S)N2CCN(c3nncs3)CC2)c1 | -9%
Cc1ccc(-c2nc3cccc(C)n3c2Nc2ccc3c(c2)OCO3)o1 | 26% | CHIKV nsP2 cell=102%;CHIKV NSP2 FL=-13%;Furin counterscr=-6%;NS23 peptide cs=-12%;Papain counter=-15%;nsP2pro conf qHTS=-6%;HCV NS3 4A cs=i
Cn1c(=O)cc(SCC(=O)N2CCN(c3ccccc3F)CC2)c2ccccc21 | -19%
CC(CCC1C(C(=O)O)=CC(=O)CC1(C)C)O[C@@H]1O[C@H](CO)[C@@H](O)[C@H](O)[C@H]1O (stereo partly specified) | 78%
O=Cc1ccc(N2CCN([S+](=O)([O-])C3CC3)CC2=O)cc1 | i
COc1ccc(-n2cnc3cc(C(=O)N4CCCCC4)ccc32)cc1 | -52%
COc1ccc2c(c1)[nH]c1c(C)nccc12 | -7%
COc1ccc(C(C(=O)O)N2CCN(Cc3csc(C)n3)CC2)cc1C (stereo unspecified) | i
